Assay results published in PubChem BioAssay (EPA / NIEHS).
Inconclusive results are not listed. The source made the active and inactive calls. Rule for the calls, unless noted: active = hit-call score of the fitted dose curve at least 0.9, where 1 is the maximum; inconclusive = response in the unintended direction; inactive = score below 0.9.

Tests used:
[1] = TOX21_p53_BLA_p3_viability: Viability Assessment in the Tox21 HCT-116 p53 Agonism Beta-lactamase Assay, Phase 3 (AID 2283593);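 note: cells exposed to compound for 16 h before reading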
Procedure, shortened: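 HCT-116 cells (4000/well) rested 5 h at 37C, then got DMSO compounds by pin tool (217-fold dilution) for 16 h at 37C, 5% CO2. After the bla read, CellTiter-Glo was added and luminescence read at 30 min, room temperature.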

[2] = biological target: Cellular tumor antigen p53 (Homo sapiens) (UniProt P04637); experiment: TOX21_p53_BLA_p3_ratio: Tox21 HCT-116 p53 Agonism Beta-lactamase Assay, Ratio, Phase 3 (AID 2283596)
Cellular tumor antigen p53 (Homo sapiens), sequence (P04637 whole entry, looked up): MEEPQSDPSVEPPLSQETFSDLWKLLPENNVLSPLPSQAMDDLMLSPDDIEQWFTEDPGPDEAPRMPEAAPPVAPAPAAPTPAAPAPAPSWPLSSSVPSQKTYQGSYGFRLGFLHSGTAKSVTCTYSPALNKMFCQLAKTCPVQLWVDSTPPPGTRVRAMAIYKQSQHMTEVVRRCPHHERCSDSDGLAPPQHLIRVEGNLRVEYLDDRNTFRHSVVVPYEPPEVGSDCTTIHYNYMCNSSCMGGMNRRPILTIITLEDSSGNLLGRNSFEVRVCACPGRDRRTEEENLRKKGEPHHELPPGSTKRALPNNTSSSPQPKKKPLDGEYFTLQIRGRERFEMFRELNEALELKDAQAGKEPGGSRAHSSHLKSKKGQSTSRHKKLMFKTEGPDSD
Procedure, shortened: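 HCT116 p53-bla cells (4000/well) given compound in DMSO (217-fold dilution) after 5 h, incubated 16 h at 37C. CCF4-AM substrate 2 h at room temperature; 460/530 nm emission ratio, gain fitted against DMSO.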

[3] = TOX21_p53_BLA_p5_viability: Viability Assessment in the Tox21 HCT-116 p53 Agonism Beta-lactamase Assay, Phase 5 (AID 2283600)
Procedure, shortened: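 After the 460/530 nm beta-lactamase measurement, the wells received an ATP-detection luciferase reagent; signal was read 30 min later at RT. Compound treatment lasted 16 h on cells pre-incubated 5 h post-seeding.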

[4] = biological target: Cellular tumor antigen p53 (Homo sapiens) (UniProt P04637); experiment: TOX21_p53_BLA_p4_ratio: Tox21 HCT-116 p53 Agonism Beta-lactamase Assay, Ratio, Phase 4 (AID 2283601)
Procedure, shortened: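 HCT116 cells carrying an inducible beta-lactamase reporter were plated at 4000 cells/well, rested 5 h, then exposed to compounds in DMSO (217-fold dilution) for 16 h at 37C. CCF4-AM substrate was loaded 2 h at room temperature; 460/530 nm emission ratio scored gain-of-signal versus DMSO.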

[5] = TOX21_p53_BLA_p4_viability: Viability Assessment in the Tox21 HCT-116 p53 Agonism Beta-lactamase Assay, Phase 4 (AID 2283597);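 note: hits lower the luminescence signal meaning cytotoxicity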
Procedure, shortened: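 Following a 16 h exposure at 37C, the treated HCT116 wells were first read for the FRET ratio. They were then lysed with CellTiter-Glo, and ATP luminescence was recorded after 30 min at room temperature.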

[6] = biological target: Cellular tumor antigen p53 (Homo sapiens) (UniProt P04637); experiment: TOX21_p53_BLA_p5_ratio: Tox21 HCT-116 p53 Agonism Beta-lactamase Assay, Ratio, Phase 5 (AID 2283599)
Procedure, shortened: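 HCT-116 cells carrying a p53-inducible beta-lactamase reporter were seeded at 4000 cells/well and dosed after 5 h with compound in DMSO (217-fold dilution). After 16 h at 37C, CCF4-AM substrate was added for 2 h, and the 460/530 nm emission ratio was scored as gain-of-signal versus DMSO.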

[7] = CCTE_Deisenroth_AIME_96WELL_CTox_Active: Cytotoxicity Assessment (CTOX) in CCTE's 96-well Estrogen Receptor Transactivation Assay with AIME metabolic competence (metabolism positive), Deisenroth Lab (AID 2284028)
Procedure, shortened: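 Chemicals (0.002–200 uM) were first incubated 2 h with alginate-immobilized phenobarbital/beta-naphthoflavone-induced male rat liver S9; conditioned medium then went onto VM7Luc4E2 cells for 24 h, with viability read by protease-substrate fluorescence, fitted bidirectionally.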

[8] = CCTE_Deisenroth_AIME_96WELL_CTox_Inactive: Cytotoxicity Assessment (CTOX) in CCTE's 96-well Estrogen Receptor Transactivation Assay without AIME metabolic competence (metabolism negative), Deisenroth Lab (AID 2284029)
Procedure, shortened: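 Chemicals (10-point series, 0.002-200 uM) were incubated 2 h with alginate-water microspheres lacking S9. The conditioned medium was then transferred onto VM7Luc4E2 cells for 24 h. Viability was measured by protease-substrate cleavage to a fluorescent probe, with loss of signal fitted bidirectionally; n≥4 experimental replicates.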

[9] = CCTE_Shafer_MEA_dev_firing_rate_mean: CCTE's Neural Network Formation Assay for Mean Firing Rate, Shafer Lab (AID 2284031; active = hit-call score of the fitted dose curve at least 0.9, where 1 is the maximum; inactive = score below 0.9)
Procedure, shortened: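 Developing rat cortical networks on MEA plates undergo 12-day compound exposure. Firing frequency, averaged across active electrodes, is integrated as area under the curve over four recording days, referenced to DMSO.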

[10] = CCTE_Shafer_MEA_dev_per_burst_spike_percent: CCTE's Neural Network Formation Assay for Percent of Spikes in a Burst, Shafer Lab (AID 2284032; active = hit-call score of the fitted dose curve at least 0.9, where 1 is the maximum; inactive = score below 0.9)
Procedure, shortened: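 Rat primary cortical neurons on 16-electrode MEA wells, dosed from plating day 0 for 12 days with renewal on DIV 5 and 9; spikes-in-bursts percentage averaged over bursting electrodes, collapsed as AUC across days 5, 7, 9, 12; loss direction versus DMSO.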

[11] = CCTE_Shafer_MEA_dev_active_electrodes_number: CCTE's Neural Network Formation Assay for Number of Active Electrodes, Shafer Lab (AID 2284040)
Procedure, shortened: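 Rat cortical primary cultures, 1.5 x 10^5 cells/well, PEI-coated MEA, laminin drop. Continuous exposure DIV 0–12; full media/compound change DIV 5, 9. Readout: electrodes with mean firing ≥5 spikes/min; AUC across days; loss vs DMSO.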

[12] = CCTE_Shafer_MEA_dev_burst_rate: CCTE's Neural Network Formation Assay for Burst Rate, Shafer Lab (AID 2284042; active = hit-call score of the fitted dose curve at least 0.9, where 1 is the maximum; inactive = score below 0.9)
Procedure, shortened: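 Rat primary cortical cultures on PEI/laminin MEA; compound from plating, re-dosed at DIV 5, 9 media change. Single-electrode bursts/recording length, well mean of active electrodes; AUC over DIV 5–12 recordings; loss-of-signal vs DMSO.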

[13] = CCTE_Shafer_MEA_dev_bursting_electrodes_number: CCTE's Neural Network Formation Assay for Number of Bursting Electrodes, Shafer Lab (AID 2284043)
Procedure, shortened: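 Primary rat cortical neurons were cultured on PEI-coated 48-well MEA plates (16 electrodes/well) and exposed from plating through day 12, with compound renewed at feeds on DIV 5 and 9. Electrodes bursting ≥1 per 2 min were counted on DIV 5, 7, 9, 12; trapezoidal AUC taken.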

[14] = CCTE_Shafer_MEA_dev_per_burst_interspike_interval: CCTE's Neural Network Formation Assay for Burst Interspike Interval, Shafer Lab (AID 2284044; active = hit-call score of the fitted dose curve at least 0.9, where 1 is the maximum; inactive = score below 0.9;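 note: mean spike spacing inside bursts as AUC over recordings on days 5 7 9 12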)
Procedure, shortened: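 Mean interspike interval within single-electrode bursts, averaged over bursting electrodes, from rat cortical cultures on MEA plates recorded on days 5, 7, 9 and 12. Continuous compound exposure from plating; trapezoidal AUC fitted downward relative to DMSO.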

[15] = CCTE_Shafer_MEA_dev_interburst_interval_mean: CCTE's Neural Network Formation Assay for Mean Interburst Interval, Shafer Lab (AID 2284046; active = hit-call score of the fitted dose curve at least 0.9, where 1 is the maximum; inactive = score below 0.9;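 note: well-mean interburst interval of bursting electrodes as AUC over four recording days; curve fitted for decrease in interburst interval relative to DMSO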)
Procedure, shortened: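 Rat cortical neurons, 1.5 x 10^5 cells/well, 48-well MEA; compound from day 0 through DIV 12, media and treatment renewed DIV 5/9. Recordings DIV 5, 7, 9, 12; well-mean interburst interval → trapezoidal AUC, loss direction vs DMSO.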

[16] = CCTE_Shafer_MEA_dev_inter_network_spike_interval_mean: CCTE's Neural Network Formation Assay for Mean Inter-network Spike Interval, Shafer Lab (AID 2284047; active = hit-call score of the fitted dose curve at least 0.9, where 1 is the maximum; inactive = score below 0.9)
Procedure, shortened: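 Primary rat cortical neurons on PEI-coated 48-well MEAs (16 electrodes/well) were exposed from plating day 0 to DIV 12, with dosing renewed at DIV 5 and 9. Recordings at DIV 5, 7, 9, 12 were collapsed by trapezoidal AUC, loss-of-signal fit vs DMSO.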

[17] = CCTE_Shafer_MEA_dev_network_spike_number: CCTE's Neural Network Formation Assay for Number of Network Spikes, Shafer Lab (AID 2284048; active = hit-call score of the fitted dose curve at least 0.9, where 1 is the maximum; inactive = score below 0.9;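 note: synchronized bursts across electrodes counted on days 5 7 9 12 and integrated as AUC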)
Procedure, shortened: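 Primary rat cortical neurons were seeded at 1.5 x 10^5 cells/well on PEI-coated 16-electrode MEA wells with laminin, exposed from plating day 0, compound renewed at DIV 5 and 9. Network spikes were recorded on days 5, 7, 9, 12 and summarized as trapezoidal AUC versus DMSO.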

[18] = CCTE_Shafer_MEA_dev_network_spike_peak: CCTE's Neural Network Formation Assay for Mean Number of Electrodes in Network Spike, Shafer Lab (AID 2284049; active = hit-call score of the fitted dose curve at least 0.9, where 1 is the maximum; inactive = score below 0.9)
Procedure, shortened: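 Continuous 12-day exposure of rat cortical cultures, starting at plating, on MEA plates. Endpoint: electrodes participating in network-spike peaks, AUC across DIV 5–12, DMSO as negative control.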

[19] = CCTE_Shafer_MEA_dev_network_spike_duration_std: CCTE's Neural Network Formation Assay for Standard Deviation of Network Spike Duration, Shafer Lab (AID 2284052; active = hit-call score of the fitted dose curve at least 0.9, where 1 is the maximum; inactive = score below 0.9;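 note: area under curve of spike duration SD across recording days 5 to 12; hits are decreases in network spike duration SD versus DMSO vehicle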)
Procedure, shortened: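 Rat cortical cultures, 1.5 x 10^5 cells/well, exposed continuously from plating to DIV 12 with media/compound renewal at DIV 5, 9. Spontaneous activity recorded DIV 5/7/9/12, AxIS adaptive spike detector; AUC across days; negative direction vs DMSO.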

[20] = CCTE_Shafer_MEA_dev_per_network_spike_spike_number_mean: CCTE's Neural Network Formation Assay for Mean Number of Spikes in a Network Spike, Shafer Lab (AID 2284053; active = hit-call score of the fitted dose curve at least 0.9, where 1 is the maximum; inactive = score below 0.9)
Procedure, shortened: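 Rat cortical primary cultures on 48-well MEA; compound from day 0, re-dosed with full media change DIV 5, 9. Recorded DIV 5, 7, 9, 12; spikes in 0.05 s window at network-spike peak ÷ total network spikes; AUC; loss vs DMSO.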

[21] = CCTE_Shafer_MEA_dev_per_network_spike_spike_percent: CCTE's Neural Network Formation Assay for Percent of Spikes in a Network Spike, Shafer Lab (AID 2284054; active = hit-call score of the fitted dose curve at least 0.9, where 1 is the maximum; inactive = score below 0.9)
Procedure, shortened: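 Primary rat cortical neurons on 16-electrode MEA wells (PEI-coated, laminin at plating), exposed from day 0 with renewal at DIV 5 and 9; spikes within 0.05 s of network-spike peaks over total spikes, AUC across days 5, 7, 9, 12.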

[22] = CCTE_Shafer_MEA_dev_LDH: CCTE's Lactate Dehydrogenase Assay for Cytotoxicity in the Neural Network Formation Assay, Shafer Lab (AID 2284068);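 note: exposure for twelve days from plating with re-dosing on DIV 5 and 9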
Procedure, shortened: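 Rat cortical primary neurons, MEA culture; dosing day 0–12, full medium plus compound exchange DIV 5, 9. Read-out: LDH enzyme activity, spectrophotometric. DMSO = negative control/baseline; signal loss → cytotoxicity.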

[23] = CCTE_Shafer_MEA_dev_AB: CCTE's Alamar Blue Assay for Cytotoxicity in the Neural Network Formation Assay, Shafer Lab (AID 2284083);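 note: resazurin reduction fluorescence as viability of cultured neurons; twelve days of exposure from plating with re-dosing on DIV 5 and 9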
Procedure, shortened: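 Rat cortical primary cultures, 1.5 x 10^5 cells/well on MEA; continuous compound exposure over 12 days of network development, re-dosed with full medium change DIV 5 and 9. Alamar Blue fluorescence; loss of signal = cytotoxicity vs DMSO baseline.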

Measured: AC50

COc1cc(C[C@@H]2NCCc3cc(O)c(O)cc32)cc(OC)c1OC
inactive: [1] | [2] | [3] | [4]

Cc1ccc(C(C)(C)c2ccc(C)cc2)cc1
inactive: [1] | [2] | [5] | [4]

c1ccc2c(c1)ccc1c3ccccc3ccc21
not listed: [3] | [5]
inactive: all other assays above

Cc1ccccc1C(=O)Nc1ccc(C(=O)N2CCCC(O)c3cc(Cl)ccc32)c(C)c1 (centres undefined)
inactive: [1] | [2] | [6] | [3]

Nc1nc(NC2CC2)c2ncn([C@H]3C=C[C@@H](CO)C3)c2n1
inactive: [1] | [2] | [6] | [3]

O=C(Cn1c(=O)sc2ccc(Cl)cc21)N1CCN(CCO)CC1
inactive: [1] | [2] | [5] | [3] | [4]

Cc1cc(O)c(Cl)cc1C
inactive: [1] | [2] | [6] | [3]

CC(O)CCCCn1c(=O)c2c(ncn2C)n(C)c1=O (centres undefined)
inactive: [1] | [2] | [6] | [4]

O=S(=O)(O)c1cccc(S(=O)(=O)O)c1
inactive: [1] | [2] | [6] | [3] | [4]

C=C1C(=O)O[C@H]2[C@H]1CC/C(C)=C/CC[C@@]1(C)O[C@@H]21
inactive: [1] | [3]
active: [2] 34.3 µM | [5] 36.9 µM

O[C@@H]1CO[C@H]2[C@@H]1OC[C@@H]2O
inactive: [2] | [6] | [3] | [4]
active: [1] 43.1 µM

Oc1ccc(CCNCCCCCCNCCc2ccccc2)cc1O
inactive: [1] | [2] | [5] | [3] | [4]

O=C1N=C2SCCN2C(=O)C1Cc1ccc(Cl)cc1 (centres undefined)
inactive: [1] | [5] | [3]

CC/C(=C(/CC)c1ccc(OP(=O)(O)O)cc1)c1ccc(OP(=O)(O)O)cc1
inactive: [1] | [6]
